PKM2 act: activators of human pyruvate kinase M2. P14618. purified PKM2, Kinase-Glo ATP luminescence, activation; response scale: 0% is enzyme alone, no compound. Potency, µM (titrated, usually from 57.5 µM), for inactives: at the highest dose activation, hits mostly activators. 260,000 tested, 0.34% active; also: potency is read from the fitted curve at half-maximal effect; % is scaled to controls: 0 for no effect and ±100 for the full control effect; nearly all actives have a fitted effect of over 55% in size
Target sequence (P14618 whole entry, looked up): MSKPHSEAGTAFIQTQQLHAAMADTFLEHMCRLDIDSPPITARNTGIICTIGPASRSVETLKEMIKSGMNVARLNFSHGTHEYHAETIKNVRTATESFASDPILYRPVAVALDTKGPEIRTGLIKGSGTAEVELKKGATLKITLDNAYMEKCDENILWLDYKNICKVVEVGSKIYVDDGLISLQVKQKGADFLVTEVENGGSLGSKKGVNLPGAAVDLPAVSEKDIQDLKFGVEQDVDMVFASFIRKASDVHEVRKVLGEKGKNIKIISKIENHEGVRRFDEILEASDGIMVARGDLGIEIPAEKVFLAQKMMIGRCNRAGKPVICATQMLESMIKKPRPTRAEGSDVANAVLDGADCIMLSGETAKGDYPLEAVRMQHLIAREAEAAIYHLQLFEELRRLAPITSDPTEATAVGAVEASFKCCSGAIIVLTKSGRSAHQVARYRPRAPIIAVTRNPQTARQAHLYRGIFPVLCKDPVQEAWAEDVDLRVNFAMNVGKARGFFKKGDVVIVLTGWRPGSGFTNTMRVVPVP
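Purified hPK-M2 (>95%) run at intermediate activity with 0.1 mM ADP and 0.5 mM PEP in 50 mM imidazole pH 7.2, KCl, MgCl2; 1 h room temperature. ATP formed read by Kinase-Glo luminescence; normalized to uninhibited and no-enzyme controls.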
TCR act: T cell receptor activation. primary human leukocytes, anti-CD3, IL-2 HTRF, 48 h. Potency, µM (titrated, usually from 9.22 µM), for the others: at the highest dose activation of IL-2 secretion, actives largely listed as activators. 330,000 tested, under 10 active. AID 504894; also: % of control where 0% means no effect
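1) Mix primary human leukocytes, a-CD3 beads and compound. 2) Incubate 48 hr. 3) Add HTRF IL-2 reagents (a-IL-2-K, a-IL-2-d2).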
a7 integrin act: activates integrin-mediated alleviation for muscular dystrophy. alpha7betagal myoblasts, beta-gal FDG fluorescence, 48 h. AID 624291. Potency, µM (top dose mostly 38.3 µM), for inactives: at the top dose activation, actives largely listed as activators. 350,000 tested, 0.064% active;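 also: potency is read from the fitted curve at half-maximal effect; 100% = response of the positive control SU9516; nearly all actives have a fitted effect of over 60% in size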
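Alpha7betagal+/- myoblasts (passage 13) were plated 16-24 hr, then exposed to compounds (1:260 dilution of DMSO stock) for 48 hours at 37C. After MPER lysis, β-galactosidase reporter activity was read as FDG fluorescence (ex 480/em 540) after 30 minutes.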
Tb PFK inh: T. brucei PFK enzyme inhibition; O15648; T. brucei PFK, ADP-Glo luminescence; Potency, µM (doses to about 57.5 µM), for inactives: at the top dose activity, negative = inhibition, most hits filed as inhibitors; 330,000 tested, 0.17% active;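 also: potency is read from the fitted curve at half-maximal effect; 0% = uninhibited 1x PFK enzyme wells and -100% = no-enzyme wells; nearly all actives have a fitted effect of over 60% in size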
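Luminescent ADP detection (ADP-Glo, two-step: ATP depletion then ADP-to-ATP conversion for luciferase) reported PFK activity after 45 min room-temperature reaction of 1.25 nM enzyme with 0.5 mM F6P and 0.1 mM ATP at pH 8.0.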
AT treatment: candidate therapy for ataxia-telangiectasia; F2112 A-T fibroblasts, KAP-1 phosphorylation AlphaLISA; neocarzinostatin DNA damage 30 min before lysis; 320,000 tested, 0.19% active; Potency, µM (doses to about 57.5 µM), inactives show at the highest dose activation, actives largely listed as activators; AID 485349; also: potency is read from the fitted curve at half-maximal effect; % of control where 0% means no effect; nearly all actives have a fitted effect of over 45% in size
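hTERT-immortalized A-T patient fibroblasts (F2112), 500 cells/well in OPTI-MEM, 1% FBS, got compounds for 60 min, then NCS for 30 min at 37C. Lysates were then assayed for phospho-KAP-1 by AlphaLISA (anti-pKAP1 donor, anti-KAP1 acceptor beads), 6 hr at 25C.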
IL2 activator: activators of IL-2; 360,000 tested, 0.065% active; activation, % (series mostly up to about 46 µM); IL-2 activation reporter assay, cell-based qHTS; stimulated with anti-CD3/CD4/CD28 beads; in transgenic mouse T cells; in the data active = activation above about 50%; inconclusive = mostly about 30% to 49%; also: 0% is about no effect
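Readout: EGFP and DsRed signals by fluorescent plate cytometry. Unstimulated transgenic mouse T cells received compound 60 min before antibody-bead stimulation, then incubated 18 h at 37 degrees C.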
* marks the source's active call; other numbers are inactive results; ? = inconclusive; · = no result shown; [ ] = dose if it differs, or a comment. Sampled rows, rich in hits. Any-hit rate of the full collection: about 0.69%. Unless noted, calls follow the shape of the dose curve; as a rule, active = well fitted curve in the direction sought with a large enough effect; inconclusive = small, poorly fitted or top-dose-only effect, or another doubt; inactive = no such curve, though single readings can be large; an effect the other way counts as inactive or inconclusive.

SMILES	PKM2 act	TCR act	a7 integrin act	Tb PFK inh	AT treatment	IL2 activator
Cc1ccc(NC(=O)CN(C)CC(=O)N(CC(C)C)c2c(N)n(CC(C)C)c(=O)[nH]c2=O)c(C)c1	·	10%	-24%	3%	0%	1
O=C(Nc1ccc(S(=O)(=O)Nc2ncccn2)cc1)c1ccc(F)c(S(=O)(=O)N2CCOCC2)c1	1%	0%	3%	3%	28µM*	-2
COC(=O)CN(c1ccc(C)cc1)S(=O)(=O)c1ccc2c(c1)n(C)c(=O)c(=O)n2C	16µM*	-2%	-4%	0%	2%	-3
O=C(NNC(=S)Nc1ccccc1)c1cccc(Br)c1	-1%	6%	9%	1%	·	3
Clc1ccccc1CONc1ncnc2nonc12	16µM*	-1%	34%	0%	-10%	-1
CCC1=C2CC[C@H]3C(=O)NC(=O)[C@H]3[C@H]2[C@@]2(C)C(=NCCOC)OC(=O)N2C1=O	-3%	·	·	·	·	·
Cc1ccc(C(C)C)c(OCCCN(C)Cc2ccccc2)c1	-17%	-6%[46.1 µM]	35%	1%	35µM*	1
O=C(c1cc(-c2ccccc2)nc2ccccc12)N1CCOCC1	18%	-1%	8%	2%	17%	-1
O=C1c2ccccc2-c2onc3ccc(NCc4ccco4)c1c23	-18%	4%	0%	-6%	22µM*	3
C/C=C/C=C\C(=O)Nc1cccc(C2=NOC3(C2)C[C@H](C(N)=O)N(C(=O)/C=C/C)C3)c1 (some centres not stated)	?	4%	0%	4%	23%	1
CCOc1ccc(CNc2ccc(CNc3ncn[nH]3)cc2)cc1	0%	0%	13%	-3%	-5%	0
Cc1ccc(-c2cc(C(=O)N3CCN(c4ccc(F)cc4)CC3)c3ccccc3n2)o1	?	4%	4%	6%[0.46 µM]	2%	5
Cc1cc(-c2nnc(SCC(=O)N3C(C)CCCC3C)o2)no1 (configuration not stated)	-1%	-2%	-22%	4%	9%	-2
CCCCc1nc2c(c3c1C[C@H](C)OC3)CN(S(=O)(=O)c1ccc(C)cc1)CC2	-8%[11.5 µM]	·	·	·	·	·
Cc1[nH]n(-c2ccccc2)c(=O)c1C=Nc1ccc2[nH]c(=O)[nH]c2c1	-5%	4%	8%	-1%	-1%	52*
CN(C)S(=O)(=O)c1ccc(C(=O)NCc2cccs2)cc1	6.3µM*	1%	5%	-17%	·	-2
CC1=NN(c2cccc(C(=O)O)c2)C(=O)/C1=C\C=C\c1ccco1	6%	0%[46.1 µM]	-30%	21µM*	-5%	1
CCCN1C(=O)/C(=C/c2ccc(C)o2)NC1=S	25µM*	·	·	?	20%	·
CCN1C(=O)c2cccc3c(S(=O)(=O)Nc4ncccc4C)ccc1c23	11µM*	-6%	?	-4%	0%	-2
COC(=O)N1CC=CC1(C)C(=O)O (configuration not stated)	-6%	·	·	·	·	·
COc1ccc(-c2c3c(=O)n(C)c(=O)n(C)c3cn2-c2ccc(O)cc2)cc1	-14%	7%	-11%	0%	32µM*	-1
C=CCN1c2ccccc2[C@]23C[C@@H](C(=O)OC)N(S(=O)(=O)c4cccs4)C2=NC(C(=O)OC)=C(C(=O)OC)[C@H]13	0%[11.5 µM]	·	·	·	·	·
CCC(C)(C)n1nnnc1C(c1cc2cc(C)cc(C)c2[nH]c1=O)N1CCN(C(=O)c2ccco2)CC1 (configuration not stated)	14µM*	·	-21%	0%	1%	0
CCc1ccccc1Nc1nn2c(=O)c3ccc(C(=O)NCCCOC(C)C)cc3nc2s1	·	·	·	0%	-9%	·
Cc1ccc(S(=O)(=O)N2CCN(C(=O)NCc3ccc(F)cc3)CC2)c(C)c1	·	-7%	7%	-8%	4%	-1
CC#CCN1c2ccccc2[C@]23C[C@@H](C(=O)OC)N(S(=O)(=O)c4ccc(C(F)(F)F)cc4)C2=NC(C(=O)OC)=C(C(=O)OC)[C@H]13	3%[11.5 µM]	·	·	·	·	·
Cc1cc2c(c(=O)o1)C(c1ccc([N+](=O)[O-])o1)C(C#N)=C(N)O2 (configuration not stated)	10%	0%	5%	-18%	32µM*	?
